# PubChem BioAssay (NCI)
# This is part of a sample that, as a whole, favours compounds with a hit. Of some 83,000 tested, about 20% had one in any assay.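 Assay: single dose, 48 h. Readout: percent growth (0 = no net growth; negative = cell death). Active: <10.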 Unmarked numbers belong to inactive results. Activity calls are given as the source filed them.
# Experiments:
# Experiment in all cases: NCI-60 one-dose screen, 48 h (100 = growth as untreated, 0 = no growth, -100 = all killed)
# Conditions in all cases: 10 µM unless noted
# SR leukemia = test system: SR leukemia
# RPMI-8226 leukemia = test system: RPMI-8226 leukemia
# OVCAR-8 ovarian = test system: OVCAR-8 ovarian
# OVCAR-5 ovarian = test system: OVCAR-5 ovarian
# OVCAR-4 ovarian = test system: OVCAR-4 ovarian
# SK-OV-3 ovarian = test system: SK-OV-3 ovarian
# IGROV1 ovarian = test system: IGROV1 ovarian
# OVCAR-3 ovarian = test system: OVCAR-3 ovarian
# HS 578T breast = test system: HS 578T breast
# NCI/ADR-RES ovarian = test system: NCI/ADR-RES ovarian
# T-47D breast = test system: T-47D breast
# BT-549 breast = test system: BT-549 breast
# MDA-MB-435 melanoma = test system: MDA-MB-435 melanoma
# SW-620 colon = test system: SW-620 colon
# MCF7 breast = test system: MCF7 breast
# HCT-116 colon = test system: HCT-116 colon
# HCC-2998 colon = test system: HCC-2998 colon
# KM12 colon = test system: KM12 colon
SMILES,growth (SR leukemia),growth (RPMI-8226 leukemia),growth (OVCAR-8 ovarian),growth (OVCAR-5 ovarian),growth (OVCAR-4 ovarian),growth (SK-OV-3 ovarian),growth (IGROV1 ovarian),growth (OVCAR-3 ovarian),growth (HS 578T breast),growth (NCI/ADR-RES ovarian),growth (T-47D breast),growth (BT-549 breast),growth (MDA-MB-435 melanoma),growth (SW-620 colon),growth (MCF7 breast),growth (HCT-116 colon),growth (HCC-2998 colon),growth (KM12 colon)
COc1cc2c(c(OC)c1OC)C(=O)CC(c1cccc(C(=O)Nc3ccc(C#N)cc3)c1)O2 (stereo unspecified),41.2%,29.7%,42.9%,102%,55.2%,104%,88.5%,74.5%,92.4%,52.4%,9.48% (active),33%,63%,97.8%,48.7%,56.2%,98.2%,79.1%
CCCCNC(=O)c1ccc2c(c1)nc(-c1ccccc1)n2C1CCCCC1,69.2%,88.3%,102%,102%,102%,48.4%,109%,115%,110%,98%,88.1%,99.7%,99.9%,107%,82.1%,93.1%,102%,88.4%
CN1C(=O)/C(=C/c2ccc(C(=O)Nc3ncc(Cc4cccc(C(F)(F)F)c4)s3)cc2)SC1=S,52.6%,22.1%,59.8%,60.8%,34.4%,50.6%,56.7%,71.1%,63.9%,33.4%,30%,47.3%,-27.2% (active),38.2%,30.4%,43.7%,49.6%,28%
CSc1nc(-c2ccco2)c(C#N)c(=O)n1C,74.9%,91.8%,108%,109%,103%,97%,105%,104%,97%,51.2%,107%,92.6%,102%,97%,98%,100%,1.62% (active),103%
COc1cc(-c2nccc3[nH]c(-c4cccc5[nH]ccc45)nc23)cc(OC)c1OC,8.9% (active),-43.6% (active),18.2%,73.8%,47.5%,15.1%,44.6%,16.7%,38.4%,4.71% (active),39.9%,42.5%,1.47% (active),27%,9.9% (active),4.28% (active),21.6%,16.9%
C=C1C(=O)O[C@H]2[C@H]1CC/C(CNC(=O)Cc1c[nH]c3ccccc13)=C\CC[C@@]1(C)O[C@@H]21,-13.6% (active),-0.862% (active),9.54% (active),46.2%,38.2%,106%,27.7%,-5.5% (active),78.1%,89.9%,-9.45% (active),13.6%,7.96% (active),-20.4% (active),17.8%,-11.9% (active),60.4%,47.5%
N#Cc1c(-c2ccccc2)nc2c(c(-c3ccc(Cl)cc3)nn2-c2ccccc2)c1-c1ccc([N+](=O)[O-])cc1,63.4%,101%,98.5%,99.9%,109%,102%,103%,126%,104%,101%,90.2%,111%,103%,96.1%,91.7%,88.9%,120%,102%
CCCCCCCCn1ccc2cc(NC(=O)CN3CCN(c4cc(C)nc(Cl)n4)CC3)ccc21,73.3%,73.5%,94.9%,95.2%,75.2%,105%,72.5%,108%,94.2%,84.8%,67.8%,75%,84.1%,95.3%,75.4%,79.2%,106%,91.9%
COCCn1cc(-c2csc(-c3c[nH]c4ccccc34)n2)c2cccnc21,8.15% (active),43.8%,38.6%,75.7%,44.3%,49.5%,41.8%,20.7%,57.4%,12.7%,3.06% (active),21.8%,2.9% (active),30.7%,9.88% (active),16.6%,42.1%,15.6%
CCOC(=O)C1=C(c2ccccc2)N=C2N(c3ccccc3)N=C(C(C)=O)N2C1c1ccc(F)cc1 (stereo unspecified),97.1%,89.3%,99.3%,102%,97.9%,107%,96.3%,105%,92.1%,109%,98.8%,101%,102%,99.9%,95.1%,97.8%,115%,97.6%
CN(C)CCCC1(c2ccc(F)cc2)OCc2cc(-c3csc4ccccc34)ccc21 (stereo unspecified),-8.7% (active),-40.7% (active),-23.2% (active),37%,26.4%,81.9%,-31.1% (active),-58.2% (active),19.3%,37.9%,26.4%,84.2%,-91.4% (active),-82.4% (active),-62.5% (active),-44.2% (active),-82.9% (active),-83.2% (active)
Cc1ccc(Cc2cnc(NC(=O)/C=C/c3ccc(C)o3)s2)cc1,16.2%,26.8%,62%,60.3%,73.4%,42.9%,42.2%,-8.25% (active),30.7%,33.9%,35.5%,72.3%,-52.5% (active),22.7%,12.3%,27.7%,65.2%,16.5%
O=C1/C(=C/c2cccc(Br)c2)COc2ccc(O)cc21,4.39% (active),-27.3% (active),54.1%,89.8%,83.4%,115%,78%,49.1%,60.3%,47.6%,19.6%,47.7%,25.1%,-21.2% (active),6.98% (active),6.67% (active),86.2%,28%
COc1ccc(Nc2ncc(I)c(NCCCNC(=O)C3CCC3)n2)cc1,0.641% (active),11.4%,19.3%,3.96% (active),42.2%,-3.33% (active),-20.8% (active),-40.4% (active),17.1%,22.2%,43%,-73.8% (active),49.4%,12.9%,3.83% (active),-30.3% (active),25.4%,5.46% (active)
COC(=O)[C@@]1(C)CC[C@]2(C)CC[C@]3(C)C4=CC=C5C(=CC(=O)C(O)=C5C)[C@]4(C)[C@@H](O)C[C@@]3(C)[C@@H]2C1,-6.62% (active),3.73% (active),4.47% (active),66.7%,34%,82.4%,-46.8% (active),-16.6% (active),27.4%,49%,-13.7% (active),35.5%,15.9%,-10.4% (active),17.6%,0.149% (active),37.7%,77.6%
O=C(NCc1ccc(Cn2c(=O)sn(-c3ccccc3)c2=O)cc1)OCc1ccc2cccc(O)c2n1,-11.3% (active),-22.5% (active),-0.135% (active),-61.2% (active),-33.6% (active),75.8%,-76.5% (active),-87.1% (active),-1.39% (active),-28.1% (active),-41.7% (active),-85% (active),-89.9% (active),-62.2% (active),-43.2% (active),-87% (active),-71.6% (active),-15.1% (active)
Cc1nn(C)c2ncnc(N/N=C/c3cccc(O)c3O)c12,7.79% (active),-8.14% (active),18.2%,41.8%,22%,9.76% (active),15.4%,25.5%,52.3%,11.9%,19%,30.8%,24.4%,26.7%,15%,18%,38.2%,21.5%
